Laboratory results: PubChem BioAssay (Tox21)
Inconclusive results are not listed. Active and inactive are the calls of the source. Unless noted, the call rests on the fitted dose curve; in most records, active means well fitted curve in the direction sought with a large enough effect in the repeat runs; inconclusive means weak or mixed curves; inactive means no such curve, though single readings can be large; an effect the other way counts as inactive or inconclusive.

What was measured:
[1] = qHTS assay to identify aromatase inhibitors - cell viability counter screen (AID 743084);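 further: cells stimulated with testosterone during compound exposure; nearly all actives have a fitted effect of over 55% in size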; further: potency means the concentration at half of the fitted maximal effect
[2] = target: Aryl hydrocarbon receptor (Homo sapiens) (UniProt P35869); assay: qHTS assay to identify small molecule that activate the aryl hydrocarbon receptor (AhR) signaling pathway (AID 743085);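 further: HG2L7.5c1 human HepG2 liver cells with stably integrated DRE-driven firefly reporter; series mostly up to about 70 µM; nearly all actives have a fitted effect of over 15% in size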
Sequence of Aryl hydrocarbon receptor (Homo sapiens) (P35869 whole entry, looked up): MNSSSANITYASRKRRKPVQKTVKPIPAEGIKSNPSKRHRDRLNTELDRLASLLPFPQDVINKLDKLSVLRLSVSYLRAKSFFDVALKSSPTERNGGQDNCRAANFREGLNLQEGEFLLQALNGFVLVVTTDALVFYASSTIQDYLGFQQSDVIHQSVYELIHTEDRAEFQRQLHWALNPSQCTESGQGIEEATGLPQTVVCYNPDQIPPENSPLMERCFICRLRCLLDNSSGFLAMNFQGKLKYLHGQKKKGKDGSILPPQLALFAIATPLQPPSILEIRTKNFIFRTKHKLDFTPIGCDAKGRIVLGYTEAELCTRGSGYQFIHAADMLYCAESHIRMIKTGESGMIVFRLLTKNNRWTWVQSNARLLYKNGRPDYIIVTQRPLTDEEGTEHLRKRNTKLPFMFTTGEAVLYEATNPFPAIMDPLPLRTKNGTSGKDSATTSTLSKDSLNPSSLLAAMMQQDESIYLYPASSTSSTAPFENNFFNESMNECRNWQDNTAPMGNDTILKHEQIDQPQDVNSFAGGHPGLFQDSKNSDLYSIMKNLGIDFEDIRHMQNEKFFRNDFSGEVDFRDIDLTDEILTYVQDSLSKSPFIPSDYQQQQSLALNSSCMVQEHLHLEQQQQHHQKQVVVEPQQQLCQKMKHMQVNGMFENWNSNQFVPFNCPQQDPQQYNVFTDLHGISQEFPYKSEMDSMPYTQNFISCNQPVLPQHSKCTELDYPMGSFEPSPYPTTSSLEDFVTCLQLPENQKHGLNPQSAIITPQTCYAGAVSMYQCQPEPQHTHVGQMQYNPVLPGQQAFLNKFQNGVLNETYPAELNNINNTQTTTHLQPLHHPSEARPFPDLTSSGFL
In short: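 Steps: seed HepG2-AhR-luc cells; allow 5 h at 37C; pin-transfer test compound or vehicle; incubate 24 h at 37C; add viability dye (30 min, 37C) and read fluorescence; add luciferase substrate (30 min, RT) and read luminescence.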

[3] = target: Peroxisome proliferator-activated receptor gamma (Homo sapiens) (UniProt P37231); assay: qHTS assay to identify small molecule agonists of the peroxisome proliferator-activated receptor gamma (PPARg) signaling pathway (AID 743094; active means well fitted activation curve with a large enough effect in the signal ratio in the repeat runs, not every such curve was filed as active; the % refers to the signal ratio)
Sequence of Peroxisome proliferator-activated receptor gamma (Homo sapiens) (P37231 whole entry, looked up): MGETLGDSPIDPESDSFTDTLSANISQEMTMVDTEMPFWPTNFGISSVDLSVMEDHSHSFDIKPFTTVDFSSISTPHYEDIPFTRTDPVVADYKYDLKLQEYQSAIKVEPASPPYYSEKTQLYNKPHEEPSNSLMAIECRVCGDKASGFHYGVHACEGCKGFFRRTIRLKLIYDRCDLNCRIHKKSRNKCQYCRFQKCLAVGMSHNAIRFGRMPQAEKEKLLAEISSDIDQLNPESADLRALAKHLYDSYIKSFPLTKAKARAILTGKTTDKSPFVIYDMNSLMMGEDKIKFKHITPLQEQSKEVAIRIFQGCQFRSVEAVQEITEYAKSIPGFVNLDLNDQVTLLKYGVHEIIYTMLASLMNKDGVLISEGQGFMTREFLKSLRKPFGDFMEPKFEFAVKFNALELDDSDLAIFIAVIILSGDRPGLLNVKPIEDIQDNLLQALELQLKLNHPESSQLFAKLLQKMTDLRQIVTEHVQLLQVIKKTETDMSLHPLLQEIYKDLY
In short: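 Agonist activity was taken from a beta-lactamase reporter (FRET substrate, 1 h at room temperature) in HEK293H cells carrying a PPARg UAS-bla construct. Compounds in DMSO were incubated 17 h at 37C after a 5 h cell pre-incubation.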

[4] = qHTS assay to identify small molecule phospholipidosis (PLD) inducers (AID 1259344; active means well fitted curve in the direction sought with a large enough effect; an effect the other way counts as inactive or inconclusive)
In short: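 Image-based: LipidTOX Red pit count/intensity per well and per cell; HepG2, 24 h compound at 37 C, PFA fixation, Hoechst counterstain.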

[5] = target: Nuclear receptor subfamily 1 group I member 2 (Rattus norvegicus) (UniProt Q9R1A7); assay: Rat pregnane X receptor (rPXR) activation by small molecules, qHTS assay (AID 1346983); conditions: rPXR luciferase reporter cells, One-Glo luminescence, 24 h; max activation: active compounds read high; further: nearly all actives have a fitted effect of over 20% in size
Sequence of Nuclear receptor subfamily 1 group I member 2 (Rattus norvegicus) (Q9R1A7 whole entry, looked up): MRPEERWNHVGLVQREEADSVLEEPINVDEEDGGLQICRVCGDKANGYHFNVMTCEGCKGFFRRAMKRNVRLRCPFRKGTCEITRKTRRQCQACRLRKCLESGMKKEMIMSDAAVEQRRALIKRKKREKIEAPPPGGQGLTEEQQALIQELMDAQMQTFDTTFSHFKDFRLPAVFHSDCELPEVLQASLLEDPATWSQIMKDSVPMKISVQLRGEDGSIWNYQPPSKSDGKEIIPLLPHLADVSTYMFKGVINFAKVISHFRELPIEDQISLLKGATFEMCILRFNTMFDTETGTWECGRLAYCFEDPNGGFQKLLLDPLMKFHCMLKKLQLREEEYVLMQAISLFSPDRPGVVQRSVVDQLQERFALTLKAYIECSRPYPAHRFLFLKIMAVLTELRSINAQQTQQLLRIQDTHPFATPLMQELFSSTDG
In short: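 Cell-based rPXR activation assay: rPXR cells, 2,000 per well, rested 5hr at 37 C, then exposed to compounds in DMSO for 24 hr at 37 C. Luciferase activity read by One-Glo luminescence after 30 min at room temperature.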

[6] = target: Nuclear receptor subfamily 1 group I member 2 (Homo sapiens) (UniProt O75469); assay: CYP3A4 induction through human pregnane X receptor (PXR) by small molecules, qHTS assay (AID 1346984); further: nearly all actives have a fitted effect of over 40% in size
In short: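 Read-out is luminescence after One-Glo addition, following a 3 hr, 37C incubation with Luciferin-IPA CYP3A4 substrate (3uM final). Before that, compounds were on DPX-2 cells (HepG2 co-transfected with PXR element plus CYP3A4-promoter luciferase) for 24 hr at 37C.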

[7] = target: Nuclear receptor subfamily 1 group I member 2 (Homo sapiens) (UniProt O75469); assay: Human pregnane X receptor (PXR) activation by small molecules, qHTS assay (AID 1346985); further: nearly all actives have a fitted effect of over 40% in size
In short: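 DPX-2 cells (HepG2 co-transfected with a PXR response element and a CYP3A4-promoter luciferase construct) were seeded at 2,000 per well, rested 5 hr at 37C, then exposed to DMSO-dissolved compounds for 24 hr. Activation was read as luciferase luminescence.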

[8] = qHTS assay to identify small molecule that activate the aryl hydrocarbon receptor (AhR) signaling pathway - cell viability counter screen (AID 743086); further: nearly all actives have a fitted effect of over 45% in size; further: potency means the concentration at half of the fitted maximal effect
In short: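 HepG2-AhR-luc (HG2L7.5c1) cells, 4000/well, treated 24 h at 37 C with compound; viability measured as CellTiter-Fluor fluorescence after 30 min in the same wells as the luciferase read.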
On the % scale 0 is the no-effect control and ±100 the full control effect.

CCOC(=O)O[C@]1(C(=O)COC(=O)CC)CC[C@H]2[C@@H]3CCC4=CC(=O)C=C[C@]4(C)[C@H]3[C@@H](O)C[C@@]21C
inactive: Potency [1] | Potency [2] | Potency [3] | Potency [4] | max activation [5] 13.1% | Potency [6] | Potency [7]

CC(C)C[C@H](NC(=O)[C@@H](Cc1c[nH]c2ccccc12)NC(=O)[C@H](Cc1ccc(O)cc1)NC(=O)[C@H](CO)NC(=O)[C@H](Cc1c[nH]c2ccccc12)NC(=O)[C@H](Cc1cnc[nH]1)NC(=O)[C@@H]1CCC(=O)N1)C(=O)N[C@@H](CCCN=C(N)N)C(=O)N1CCC[C@@H]1C(=O)NCC(N)=O
inactive: Potency [1] | Potency [2] | Potency [8] | Potency [3] | Potency [4] | max activation [5] -2.6% | Potency [6] | Potency [7]

[O]=[Bi][O]C(=O)[O][Bi]=[O]
inactive: Potency [1] | Potency [2] | Potency [8] | Potency [3] | Potency [4] | max activation [5] -3.15% | Potency [6] | Potency [7]

CCOC(=O)[C@H](CS)NCCN[C@@H](CS)C(=O)OCC
inactive: Potency [1] | Potency [2] | Potency [8] | Potency [3] | Potency [4] | max activation [5] -0.64% | Potency [6] | Potency [7]

NCCCC[C@H](N)C(=O)O
inactive: Potency [1] | Potency [2] | Potency [3] | Potency [4] | max activation [5] -0.992% | Potency [6] | Potency [7]

CC[C@H]1NC(=O)[C@@H](NC(=O)c2ncccc2O)[C@@H](C)OC(=O)[C@H](c2ccccc2)NC(=O)[C@@H]2CC(=O)CCN2C(=O)[C@H](Cc2ccccc2)N(C)C(=O)[C@@H]2CCCN2C1=O
inactive: Potency [1] | Potency [2] | Potency [8] | Potency [3] | Potency [4] | max activation [5] 9.01% | Potency [6] | Potency [7]

CCN(CC)CCOC(=O)c1cccnc1
inactive: Potency [1] | Potency [2] | Potency [8] | Potency [3] | Potency [4] | max activation [5] -7.53% | Potency [6] | Potency [7]

CC1(O)CCC(C(C)(C)O)CC1 (stereo unspecified)
inactive: Potency [1] | Potency [2] | Potency [8] | Potency [3] | Potency [4] | max activation [5] -1.3% | Potency [6] | Potency [7]

COc1ccc(C[C@H](C)NC[C@@H](O)c2ccc(O)c(NC=O)c2)cc1
inactive: Potency [1] | Potency [2] | Potency [3] | Potency [4] | max activation [5] -1.02% | Potency [6] | Potency [7]

CC1(C)S[C@@H]2[C@H](NC(=O)C(C(=O)O)c3ccsc3)C(=O)N2[C@H]1C(=O)O (stereo partly specified)
inactive: Potency [1] | Potency [2] | Potency [8] | Potency [3] | Potency [4] | max activation [5] -6.29% | Potency [6] | Potency [7]

Cc1ccc(S(=O)(=O)NC(=O)N[C@@H](C)Cc2ccccc2)cc1
inactive: Potency [1] | Potency [2] | Potency [8] | Potency [3] | Potency [4] | max activation [5] 4.79% | Potency [6] | Potency [7]

CN(C)c1ccc(C(=C2C=CC(=[N+](C)C)C=C2)c2c(O)c(S(=O)(=O)[O-])cc3cc(S(=O)(=O)O)ccc23)cc1
inactive: Potency [2] | Potency [3] | Potency [4] | max activation [5] -15.3% | Potency [6] | Potency [7]
active: Potency [1] 29.8 µM | Potency [8] 26.6 µM

C[C@]12CC[C@@H]3c4ccc(OC(=O)c5ccccc5)cc4CC[C@H]3[C@@H]1CC[C@@H]2O
inactive: Potency [1] | Potency [2] | Potency [8] | Potency [3] | Potency [4] | max activation [5] -1.5% | Potency [6] | Potency [7]

CCCCCCCCCCCC(=O)OC[C@@H](O)C1OC[C@H](O)[C@H]1O (stereo partly specified)
inactive: Potency [1] | Potency [2] | Potency [8] | Potency [3] | Potency [4] | max activation [5] -2.81% | Potency [6] | Potency [7]

CCCCC(O)c1ccccc1 (stereo unspecified)
inactive: Potency [1] | Potency [2] | Potency [3] | Potency [4] | max activation [5] -0.82% | Potency [6] | Potency [7]

C=CCSSSCC=C
inactive: Potency [1] | Potency [2] | Potency [8] | Potency [3] | Potency [4] | max activation [5] 0.11% | Potency [6] | Potency [7]

O=C(CO)[C@@H](O)[C@H](O)[C@@H](O)C(=O)O
inactive: Potency [1] | Potency [2] | Potency [8] | Potency [3] | Potency [4] | max activation [5] -2.1% | Potency [6] | Potency [7]

CC(=O)Nc1c(I)c(C(=O)O)c(I)c(N(C)C(C)=O)c1I
inactive: Potency [1] | Potency [2] | Potency [8] | Potency [3] | Potency [4] | max activation [5] -0.923% | Potency [6] | Potency [7]

CCCCC(C)(O)C/C=C/[C@H]1[C@H](O)CC(=O)[C@@H]1CCCCCCC(=O)OC (stereo partly specified)
inactive: Potency [1] | Potency [2] | Potency [3] | Potency [4] | max activation [5] -4.82% | Potency [6] | Potency [7]

Oc1cc(O)cc(O)c1
inactive: Potency [1] | Potency [2] | Potency [8] | Potency [3] | Potency [4] | max activation [5] -1.47% | Potency [6] | Potency [7]

C/C1=C2N=C(/C=C3N=C(/C(C)=C4\[N-][C@@](C)([C@@H]5N=C1[C@](C)(CCC(=O)NCC(C)OP(=O)(O)O[C@H]1[C@@H](O)[C@@H](n6cnc7cc(C)c(C)cc76)O[C@@H]1CO)[C@H]5CC(N)=O)[C@@](C)(CC(N)=O)[C@@H]4CCC(N)=O)[C@@](C)(CC(N)=O)[C@@H]\3CCC(N)=O)C(C)(C)[C@@H]/2CCC(N)=O.CC(=O)O.[Co] (stereo partly specified)
active: Potency [1] 23.7 µM
inactive: Potency [2] | Potency [3] | Potency [4] | max activation [5] -15.5% | Potency [6] | Potency [7]

CCCCCCCCCCCCCCCCCCCCCCO
inactive: Potency [1] | Potency [2] | Potency [8] | Potency [3] | Potency [4] | max activation [5] -1.89% | Potency [6] | Potency [7]

S=C=Nc1ccc(N=C=S)cc1
inactive: Potency [1] | Potency [2] | Potency [8] | Potency [3] | Potency [4] | max activation [5] -1.24% | Potency [6] | Potency [7]

CCCCCCCCCCCCCCCCCC(=O)OCC(C)O (stereo unspecified)
inactive: Potency [2] | Potency [3] | Potency [4] | max activation [5] -10.2% | Potency [6] | Potency [7]
active: Potency [1] 18.8 µM | Potency [8] 33.5 µM

CC1(C)S[C@@H]2[C@H](NC(=O)C(N)c3ccccc3)C(=O)N2[C@H]1C(=O)OC1OC(=O)c2ccccc21 (stereo partly specified)
inactive: Potency [1] | Potency [2] | Potency [8] | Potency [3] | Potency [4] | max activation [5] -3.71% | Potency [6] | Potency [7]

CC(=O)N=c1sc(S(N)(=O)=O)nn1C
inactive: Potency [1] | Potency [2] | Potency [8] | Potency [3] | Potency [4] | max activation [5] -1.62% | Potency [6] | Potency [7]

CC(C)NCC(O)COc1ccccc1-n1cccc1 (stereo unspecified)
inactive: Potency [1] | Potency [2] | Potency [8] | Potency [3] | Potency [4] | max activation [5] 1.86% | Potency [6] | Potency [7]

CC(C)[C@@H](C)/C=C/[C@@H](C)[C@H]1CC[C@H]2/C(=C/C=C3\C[C@@H](O)CC[C@@H]3C)CCC[C@]12C
inactive: Potency [1] | Potency [2] | Potency [8] | Potency [3] | Potency [4] | max activation [5] -0.157% | Potency [6] | Potency [7]

CC(C)[C@@H]1CC[C@@H](C)C[C@H]1OC(=O)c1ccccc1O
inactive: Potency [1] | Potency [2] | Potency [8] | Potency [3] | Potency [4] | max activation [5] -0.772% | Potency [6] | Potency [7]

C[C@H](O)[C@H](O)[C@H]1CNc2nc(N)[nH]c(=O)c2N1
inactive: Potency [1] | Potency [2] | Potency [8] | Potency [3] | Potency [4] | max activation [5] -2.27% | Potency [6] | Potency [7]

CCCCCCCCCCCCCCCCCC[N+](C)(C)CCC[Si](OC)(OC)OC
inactive: Potency [1] | Potency [2] | Potency [3] | Potency [4] | max activation [5] 6.33% | Potency [6] | Potency [7]

O=C(O)CCC/C=C\C[C@@H]1[C@@H](/C=C/[C@@H](O)COc2cccc(Cl)c2)[C@H](O)C[C@@H]1O
inactive: Potency [1] | Potency [2] | Potency [8] | Potency [3] | Potency [4] | max activation [5] -0.0632% | Potency [6] | Potency [7]

NCc1ccccc1CC(=O)N[C@@H]1C(=O)N2C(C(=O)O)=C(CSc3nnnn3CC(=O)O)CS[C@H]12
inactive: Potency [1] | Potency [8] | Potency [3] | Potency [4] | max activation [5] -0.103% | Potency [6] | Potency [7]

COc1cc(-c2ccc(-[n+]3nc(-c4ccccc4)nn3-c3ccc([N+](=O)[O-])cc3)c(OC)c2)ccc1-[n+]1nc(-c2ccccc2)nn1-c1ccc([N+](=O)[O-])cc1
inactive: Potency [4] | max activation [5] -16% | Potency [6] | Potency [7]
active: Potency [1] 29.8 µM | Potency [8] 26.6 µM

COc1ccc(C[C@@H](C)NC[C@H](O)c2ccc(O)c(NC=O)c2)cc1
inactive: Potency [1] | Potency [8] | Potency [3] | Potency [4] | max activation [5] -1.9% | Potency [6] | Potency [7]

O=C(Cc1cccs1)N[C@@H]1C(=O)N2C(C(=O)[O-])=C(C[n+]3ccccc3)CS[C@H]12
inactive: Potency [1] | Potency [8] | Potency [3] | Potency [4] | max activation [5] -1.81% | Potency [6] | Potency [7]
